A short description of assay [1]: qHTS assay to identify small molecule antagonists of the estrogen receptor beta (ER-beta) signaling pathway - cell viability counter screen (AID 1259382).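 Note: HEK293T cells carrying ER-beta-UAS-bla reporter stimulated with estradiol; series mostly up to about 92 µM; nearly all actives have a fitted effect of over 55% in size.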 In outline: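 HEK293T ER-beta-UAS-bla, 2% charcoal-stripped FBS; compounds + 1nM E2 16 hr 37C; CellTiter-Glo luminescence, 30 min RT.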
On the technique in general: In qHTS, concentration-response curves come from the screen itself.

A short description of assay [2]: qHTS assay to identify small molecule agonists or antagonists of the thyroid stimulating hormone receptor (TSHR) signaling pathway - wild type cell line counter screen (AID 1259384; calls by dose curve). In outline:
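Wild-type Hek293 cells, 800/well, 18 h at 37C, then compound with Ro20-1724 for 30 min RT. cAMP by HTRF (cAMP-d2/anti-cAMP cryptate), 1 h RT, fluorescence read. 15 concentrations, triplicates.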

Assay [3] addresses Thyrotropin receptor (Homo sapiens) (UniProt P16473). In words: qHTS assay to identify small molecule antagonists of the thyroid stimulating hormone receptor (TSHR) signaling pathway (AID 1259385; calls by dose curve; note: nearly all actives have a fitted effect of over 20% in size). Summed up:
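TSHR-HEK293 cells (800/well) plated 18 h, then compounds with Ro20-1724 and TSH at 1.5 ng/mL final, 30 min at room temperature. cAMP quantified by HTRF (cAMP-d2/anti-cAMP-cryptate, 1 h); 15 concentrations in triplicate.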

Assay [4] in a line: qHTS assay to identify small molecule agonists of the estrogen receptor alpha (ER-alpha) signaling pathway in the presence of an antagonist - cell viability counter screen (AID 1259386).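 Note: series mostly up to about 92 µM; cells exposed to compounds for 22 h at 37 °C before the viability read; nearly all actives have a fitted effect of over 30% in size.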 In outline: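 Steps: 5-day stripped-FBS culture; seed and incubate 24hr; add ICI-182,780 (10.0nM final); pin 15-point compound titration; incubate 22hr at 37C; add CellTiter-Fluor at 21hr; read fluorescence.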

In assay [5] the target is Progesterone receptor (Homo sapiens) (UniProt P06401). In words: qHTS assay to identify small molecule agonists of the progesterone receptor (PR) signaling pathway (AID 1346784; calls by dose curve; note: nearly all actives have a fitted effect of over 30% in size; note: potency is the fitted concentration of half-maximal effect). Summed up: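 Seed PR-UAS-bla HEK 293T cells (2% charcoal-stripped FBS), incubate 6 hr at 37C; add compounds in DMSO, 16 hr at 37C; add LiveBLAzer B/G substrate, 2 hr RT; read fluorescence intensity.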
Progesterone receptor (Homo sapiens), sequence (P06401 whole entry, looked up): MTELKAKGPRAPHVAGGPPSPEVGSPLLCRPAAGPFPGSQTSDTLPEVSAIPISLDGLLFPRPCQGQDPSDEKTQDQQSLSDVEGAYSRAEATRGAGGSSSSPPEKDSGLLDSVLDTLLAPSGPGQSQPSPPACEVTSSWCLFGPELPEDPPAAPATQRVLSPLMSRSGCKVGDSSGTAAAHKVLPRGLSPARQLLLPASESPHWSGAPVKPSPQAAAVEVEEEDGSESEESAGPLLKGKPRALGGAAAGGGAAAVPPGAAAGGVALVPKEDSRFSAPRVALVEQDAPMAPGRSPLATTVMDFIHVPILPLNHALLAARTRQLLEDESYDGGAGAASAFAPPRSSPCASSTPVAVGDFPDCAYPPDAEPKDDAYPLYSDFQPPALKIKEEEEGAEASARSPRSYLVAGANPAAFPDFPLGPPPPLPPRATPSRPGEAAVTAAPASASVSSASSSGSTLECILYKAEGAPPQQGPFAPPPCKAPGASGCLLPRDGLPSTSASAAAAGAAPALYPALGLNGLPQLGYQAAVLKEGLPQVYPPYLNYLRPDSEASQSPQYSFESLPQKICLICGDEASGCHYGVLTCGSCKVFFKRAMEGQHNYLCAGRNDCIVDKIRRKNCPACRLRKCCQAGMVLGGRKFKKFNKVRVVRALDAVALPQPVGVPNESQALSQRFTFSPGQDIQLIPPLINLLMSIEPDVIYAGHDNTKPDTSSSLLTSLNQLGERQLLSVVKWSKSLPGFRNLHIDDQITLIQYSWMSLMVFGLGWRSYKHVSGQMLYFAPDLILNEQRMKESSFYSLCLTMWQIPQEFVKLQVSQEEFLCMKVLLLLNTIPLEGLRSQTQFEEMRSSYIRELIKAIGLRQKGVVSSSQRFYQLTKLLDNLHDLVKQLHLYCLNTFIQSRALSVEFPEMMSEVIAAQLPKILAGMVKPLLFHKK

Assay [6] has the same target. In words: qHTS assay to identify small molecule antagonists of the progesterone receptor (PR) signaling pathway (AID 1346795; active = well fitted inhibition curve with a large enough effect in the signal ratio in the repeat runs, not every such curve was filed as active; the % refers to the signal ratio). In outline:
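Screening used a GripTite HEK293T line with PR-responsive UAS-beta-lactamase. Cells were challenged with compound in the presence of 1 nM R5020 final for 16 hr at 37C; B/G FRET substrate, 2 hr room temperature, fluorescence.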

Assay [7] can be described thus: qHTS assay to identify small molecule antagonists of the progesterone receptor (PR) signaling pathway - cell viability counter screen (AID 1346798). Note: series mostly up to about 92 µM; nearly all actives have a fitted effect of over 50% in size. Summed up: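 Measures cytotoxicity in parallel with the PR antagonist reporter read: HEK293T PR-UAS-bla cells get compound and R5020 for 16 hr, and remaining viable cells are quantified by CellTiter-Glo luminescence.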

Assay [8] in a line: qHTS assay to identify small molecule agonists of the progesterone receptor (PR) signaling pathway - cell viability counter screen (AID 1346799; calls by dose curve; note: nearly all actives have a fitted effect of over 45% in size). In outline:
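Using the same plates as the PR reporter screen, HEK293T PR-UAS-bla cells received compounds for 16 hr at 37C and were then lysed with CellTiter-Glo; luminescence was read 30 min later at room temperature.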

The nature of assay [9]: qHTS assay to identify small molecule antagonists of the TGF-beta/Smad signaling pathway - cell viability counter screen (AID 1346824). Note: nearly all actives have a fitted effect of over 50% in size. In outline: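 SBE-bla HEK 293T cells, incubated overnight, then compound plus 0.25 ng/mL TGF-beta1 (stock added) for 5 hr at 37 C. Viability was read in the same wells by CellTiter-Glo luminescence after 30 min at room temperature.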
The nature of assay [10]: qHTS assay to identify small molecule agonists of the TGF-beta/Smad signaling pathway - cell viability counter screen (AID 1346829). Note: top concentration of the series differs between compounds; nearly all actives have a fitted effect of over 45% in size. In outline: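 SBE-bla HEK 293T cells plated overnight, compound exposure 5 hr at 37 C. Viability read in the same wells by CellTiter-Glo luminescence after 30 min at room temperature, following the beta-lactamase read.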
Assay [11] is described as follows: qHTS assay to identify small molecule agonists of the TGF-beta/Smad signaling pathway (AID 1346859; active = well fitted activation curve with a large enough effect in the signal ratio in the repeat runs, not every such curve was filed as active; the % refers to the signal ratio; note: series mostly up to about 77 µM). In outline: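 Beta-lactamase reporter activity downstream of Smad binding elements was measured in stably transfected HEK 293T cells; compounds were incubated for 5 hr, substrate for 2 hr at room temperature.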
For assay [12], the target named is Thyrotropin-releasing hormone receptor (Homo sapiens) (UniProt P34981). In words: qHTS assay to identify small molecule antagonists of the thyrotropin-releasing hormone receptor (TRHR) signaling pathway (AID 1346877; active = well fitted inhibition curve with a large enough effect in the repeat runs, not every such curve was filed as active; note: series mostly up to about 51 µM). In outline:
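Human TRHR in HEK293 cells; inhibition of the intracellular calcium rise triggered by 1 nM TRH was followed by fluorescence over 3 min. Compounds were run at 15 concentrations, three replicates each.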

The target is the same in assay [13]. The assay can be described thus: qHTS assay to identify small molecule agonists of the thyrotropin-releasing hormone receptor (TRHR) signaling pathway (AID 1346891; calls by dose curve;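 note: HEK293 cells expressing TRHR with calcium dye readout; series mostly up to about 58 µM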). Summed up:
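Overnight-plated (18 h, 37 °C, 5% CO2) TRHR-Hek293 cells; 2 h calcium dye at 37 °C; compound in DMSO; 3-min kinetic fluorescence read.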

Assay [14] can be described thus: Human pregnane X receptor (PXR) small molecule agonists, qHTS cell viability counter screen (AID 1346977). Note: nearly all actives have a fitted effect of over 50% in size. In outline: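 After a 5hr pre-incubation, PXR-Luc HepG2 cells received compounds plus positive control in DMSO and were kept 24hr at 37C. Cell viability was quantified by fluorescence from CellTiter-Fluor added for the final hour.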
Assay [15] in a line: Caspase-3/7 induction in HepG2 cells by small molecules, qHTS assay (AID 1346978). Note: nearly all actives have a fitted effect of over 15% in size. Summed up:
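Wild-type HepG2 cells, 2,000/well, settled 5 hr at 37 C and 5% CO2, then compound-treated for 17 hr; caspase-3/7 activity read by luminescent Caspase-Glo 3/7 after 30 min at room temperature.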

Assay [16] in a line: Caspase-3/7 induction in CHO-K1 cells by small molecules, qHTS cell viability counter screen (AID 1346979). Note: nearly all actives have a fitted effect of over 35% in size. Note: potency is the fitted concentration of half-maximal effect. In outline: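 Multiplexed with Caspase-Glo 3/7 in CHO-K1 cells, this counter screen added CellTiter-Fluor after 16hr of compound exposure and recorded fluorescence 1hr later.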
Assay [17] can be described thus: Caspase-3/7 induction in CHO-K1 cells by small molecules, qHTS assay (AID 1346980). Note: nearly all actives have a fitted effect of over 15% in size. Summed up: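 Wild-type CHO-K1 cells exposed to compounds for 17hr at 37 C, 5% CO2. Caspase-3/7 activity then measured by Caspase-Glo 3/7 luminescence after 30min at room temperature.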
Assay [18] is described as follows: Caspase-3/7 induction in HepG2 cells by small molecules, qHTS cell viability counter screen (AID 1346981). Note: series mostly up to about 92 µM; nearly all actives have a fitted effect of over 30% in size. Summed up: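 The parent HepG2 line is plated at 2,000 cells per well and rested 5 hr before compound pinning from DMSO stocks. Following a 16-hr treatment at 37 C, a fluorogenic live-cell substrate (CellTiter-Fluor) reports viability after 1 hr.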
For assay [19], the target named is Nuclear receptor subfamily 1 group I member 2 (Homo sapiens) (UniProt O75469). The assay can be described thus: Human pregnane X receptor (PXR) small molecule agonists, qHTS assay (AID 1346982). Note: nearly all actives have a fitted effect of over 35% in size. In outline:
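After plating in 5% charcoal-stripped FBS and a 5 hr rest, PXR-Luc HepG2 cells received compounds in DMSO. Following 24 hr at 37 C, ONE-Glo was added and light output read.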

Assay [20] concerns the target Estrogen receptor (Homo sapiens) (UniProt P03372). In words: qHTS assay to identify small molecule agonists of the estrogen receptor alpha (ER-alpha) signaling pathway in the presence of an antagonist (AID 1259383; calls by dose curve; note: top concentration of the series differs between compounds; nearly all actives have a fitted effect of over 15% in size). Summed up: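 ER-alpha agonism measured under antagonist challenge: 10.0nM ICI-182,780 (final) plus compound, 15 concentrations, 22hr, VM7Luc4E2 ERE-luciferase cells. Read by luminescence.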

SMILES strings stand for the structures. A number with no mark means an inactive call. Records with an inconclusive call do not appear. The source made the active and inactive calls. Unless noted, calls come from the whole dose curve; as a rule, active = well fitted curve in the direction sought with a large enough effect in the repeat runs; inconclusive = weak or mixed curves; inactive = no such curve, though single readings can be large; an effect the other way counts as inactive or inconclusive.
% is set by controls: 0 for no effect and ±100 for the full control effect.

Nuclear receptor subfamily 1 group I member 2 (Homo sapiens), sequence (O75469 whole entry, looked up): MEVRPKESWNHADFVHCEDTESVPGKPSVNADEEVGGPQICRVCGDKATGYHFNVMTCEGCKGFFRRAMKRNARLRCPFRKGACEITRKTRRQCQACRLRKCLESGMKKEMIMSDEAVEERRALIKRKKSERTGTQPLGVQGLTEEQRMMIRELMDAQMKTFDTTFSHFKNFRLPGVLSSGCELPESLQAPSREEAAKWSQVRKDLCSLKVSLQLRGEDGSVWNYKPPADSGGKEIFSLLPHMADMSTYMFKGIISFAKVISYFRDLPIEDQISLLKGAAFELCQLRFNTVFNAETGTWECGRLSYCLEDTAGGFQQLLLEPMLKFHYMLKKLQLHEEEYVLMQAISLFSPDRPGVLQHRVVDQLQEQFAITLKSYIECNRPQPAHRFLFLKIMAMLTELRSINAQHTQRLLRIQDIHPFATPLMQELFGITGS
Thyrotropin-releasing hormone receptor (Homo sapiens), sequence (P34981 whole entry, looked up): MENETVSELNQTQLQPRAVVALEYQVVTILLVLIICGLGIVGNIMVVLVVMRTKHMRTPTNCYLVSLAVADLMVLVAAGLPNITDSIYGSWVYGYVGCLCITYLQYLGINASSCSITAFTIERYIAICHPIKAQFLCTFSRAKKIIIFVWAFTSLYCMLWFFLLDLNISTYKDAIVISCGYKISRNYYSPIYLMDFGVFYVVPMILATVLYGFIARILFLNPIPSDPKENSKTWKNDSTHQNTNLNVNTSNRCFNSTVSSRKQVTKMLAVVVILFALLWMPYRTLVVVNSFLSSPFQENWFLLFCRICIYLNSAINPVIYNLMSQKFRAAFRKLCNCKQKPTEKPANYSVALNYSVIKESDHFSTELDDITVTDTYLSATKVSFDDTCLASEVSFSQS
Thyrotropin receptor (Homo sapiens), sequence (P16473 whole entry, looked up): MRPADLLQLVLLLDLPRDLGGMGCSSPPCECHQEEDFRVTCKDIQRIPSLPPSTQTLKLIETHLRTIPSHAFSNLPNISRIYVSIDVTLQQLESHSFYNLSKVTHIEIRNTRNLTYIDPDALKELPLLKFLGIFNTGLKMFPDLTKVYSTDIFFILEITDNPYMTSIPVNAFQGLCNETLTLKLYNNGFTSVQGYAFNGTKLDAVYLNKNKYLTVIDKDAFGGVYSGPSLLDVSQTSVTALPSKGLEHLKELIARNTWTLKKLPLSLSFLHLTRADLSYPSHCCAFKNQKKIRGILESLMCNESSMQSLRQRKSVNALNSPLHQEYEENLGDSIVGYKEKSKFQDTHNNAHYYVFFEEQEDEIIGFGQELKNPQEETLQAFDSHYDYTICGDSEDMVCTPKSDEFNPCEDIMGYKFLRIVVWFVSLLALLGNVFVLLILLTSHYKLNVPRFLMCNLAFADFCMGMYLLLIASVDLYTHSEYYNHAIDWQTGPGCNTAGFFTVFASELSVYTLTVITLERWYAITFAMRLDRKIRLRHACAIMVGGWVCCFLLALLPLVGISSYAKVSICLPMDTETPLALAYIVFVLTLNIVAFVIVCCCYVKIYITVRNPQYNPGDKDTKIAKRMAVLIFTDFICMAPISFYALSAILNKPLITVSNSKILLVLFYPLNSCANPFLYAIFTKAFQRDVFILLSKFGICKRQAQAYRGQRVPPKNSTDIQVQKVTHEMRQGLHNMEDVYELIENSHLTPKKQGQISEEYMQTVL
Estrogen receptor (Homo sapiens), sequence (P03372 whole entry, looked up): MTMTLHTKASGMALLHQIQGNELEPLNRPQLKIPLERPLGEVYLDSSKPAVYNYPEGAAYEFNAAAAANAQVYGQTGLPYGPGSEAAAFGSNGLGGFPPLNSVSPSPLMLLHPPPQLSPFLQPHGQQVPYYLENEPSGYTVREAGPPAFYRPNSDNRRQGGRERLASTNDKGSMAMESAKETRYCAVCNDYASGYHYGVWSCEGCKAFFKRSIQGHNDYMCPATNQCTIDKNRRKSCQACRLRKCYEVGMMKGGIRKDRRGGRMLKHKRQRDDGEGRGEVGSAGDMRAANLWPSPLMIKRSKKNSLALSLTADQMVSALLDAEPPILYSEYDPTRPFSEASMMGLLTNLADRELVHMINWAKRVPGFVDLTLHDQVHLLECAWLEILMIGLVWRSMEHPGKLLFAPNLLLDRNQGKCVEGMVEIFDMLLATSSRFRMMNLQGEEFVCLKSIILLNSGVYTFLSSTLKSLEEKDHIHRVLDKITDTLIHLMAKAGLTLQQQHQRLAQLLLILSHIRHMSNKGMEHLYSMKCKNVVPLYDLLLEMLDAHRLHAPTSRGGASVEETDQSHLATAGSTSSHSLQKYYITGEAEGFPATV

For `C[C@H](CCC(=O)NCC(=O)O)[C@H]1CC[C@H]2[C@@H]3[C@H](O)C[C@@H]4C[C@H](O)CC[C@]4(C)[C@H]3C[C@H](O)[C@]12C`, the result in assay [1], in [2], in assay [3], in assay [9], in [10] and in assay [11] was inactive. Moreover, the outcome in [12], in assay [13], in assay [15] and in assay [17] was inactive. Besides, the Potency entry in [4], in [5], in assay [6], in [7], in assay [8] and in assay [14] was “inactive” throughout. Further, the Potency result in assay [16], in assay [18] and in [19] was “inactive” each time.
For `COc1cccc2sc(N)nc12`, the compound was classed as inactive in [1], in assay [2], in assay [3], in assay [9], in assay [10] and in [11]. The compound was called inactive in assay [12], in assay [13] and in assay [15]. Also, the Potency result in assay [4], in assay [6], in assay [7], in [8], in assay [14] and in assay [16] was “inactive” each time. The Potency result in assay [18] was “inactive”. Besides, in assay [5], the Potency was 43.5 µM (active).
As to `Nc1ccc(S(=O)(=O)NC(=O)c2ccccc2)cc1`, the compound was classed as inactive in [1], in assay [2], in [3], in assay [9], in [10] and in assay [11]. Besides, the outcome in assay [12], in assay [13], in assay [15] and in assay [17] was inactive. The Potency result in [4], in [5], in assay [6], in assay [7], in assay [8] and in assay [14] was “inactive” in each case. In addition, the Potency result in assay [16], in [18] and in [19] was “inactive” in each case.
For the compound `Nc1ccc(/C=C/c2ccc(N)cc2S(=O)(=O)O)c(S(=O)(=O)O)c1`, the activity change, negative = cytotoxicity was 6.78% [at 0.349 µM] in assay [1]; 0.0708% [at 0.349 µM] in [4]; 0.087% [at 0.348 µM] in [7]; -4.84% [at 0.349 µM] in [8]; 12.6% [at 0.29 µM] in assay [10]; 11% [at 0.349 µM] in assay [14]. The figures for the activity change, negative = cytotoxicity in assay [16] and in assay [18] were 8.5% [at 0.349 µM] and 1.29% [at 0.349 µM], respectively. The activation in assay [20] is 0.0248% [at 0.349 µM]; in [5] it was 0.0887% [at 0.349 µM]; in assay [11], 1.21% [at 0.29 µM]; in assay [13] it was 0.0703% [at 0.218 µM]. The activity change, negative = inhibition in assay [6] was 3.92% [at 0.348 µM]. In addition, the viability change, negative = cytotoxic in assay [9] is -0.698% [at 0.29 µM]. The activity, negative = inhibition in [12] was -5.44% [at 0.194 µM]. The caspase activation in assay [15] was 0.454% [at 0.349 µM]. Also, the caspase-3/7 activation in [17] was -0.823% [at 0.349 µM].
Turning to `Cc1cc(O)c2c(c1)C(=O)c1cccc(O)c1C2=O`, the compound was called inactive in [1], in assay [20], in assay [9], in assay [10], in assay [11] and in [12]. Further, the call in assay [13], in assay [15] and in [17] was inactive. Also, the Potency entry in assay [5], in assay [8] and in assay [18] was “inactive” in each case. Also, the Potency in assay [16] is 29.9 µM (active).
As for `CC(C)C(=O)Nc1cccc(C(F)(F)F)c1`, the compound was classed as inactive in assay [1], in assay [20], in [9], in [10], in [11] and in assay [12]. Moreover, the call in assay [13], in assay [15] and in assay [17] was inactive. In addition, the Potency entry in assay [4], in [5], in [6], in assay [8], in assay [14] and in [18] was “inactive” in each case.
With `CC(=O)Nc1ccc(C)cc1`, the compound was classed as inactive in [1], in [20], in assay [9], in assay [10], in assay [11] and in assay [12]. In addition, the compound was called inactive in [13], in assay [15] and in assay [17]. In addition, the Potency entry in assay [5], in assay [6], in assay [7], in assay [8], in assay [16] and in assay [18] was “inactive” in each case. Besides, the Potency entry in assay [19] is “inactive”.
Take `CC(=O)OC(C)c1ccccc1` (configuration not stated): the result in [1], in [20], in assay [2], in assay [9], in assay [10] and in [11] was inactive. For the same compound, the outcome in [12], in assay [13] and in assay [17] was inactive. Further, the Potency result in assay [5], in [6], in assay [7], in [8], in assay [14] and in [16] was “inactive” throughout. The Potency result in assay [18] was “inactive”.

These data come from PubChem BioAssay (Tox21).
